Measurements as given in PubChem BioAssay (NCATS).
The source made the active and inactive calls. Entries that show only a call come without a potency. Calls come from the whole dose curve; as a rule, active = well fitted inhibition curve with a large enough effect; inconclusive = small, poorly fitted or top-dose-only effect; inactive = no such curve, though single readings can be large or run the other way.
Potency is the fitted concentration of half-maximal effect.

Assay: qHTS assay for measurement of the activity of small molecule inhibitors on Zika virus induced Caspase-3 activity in human astrocytoma cells (AID 1224859)
Conditions: SNB-19 ZIKV-induced caspase-3/7, luminescence, 6 h; series mostly up to 45.7 µM
From the text: National Center for Advancing Translational Sciences [NCATS]
Johns Hopkins University School of Medicine
Increase in the Caspase-3 activity indicates an activation of apoptosis cell death pathway caused by Zika virus infection in certain types of neuronal cells including human neural progenitor cells (hNPCs), astrocytes, and astrocytoma cell line (SNB-19). This cell-based caspase-3 activity assay measures the increased caspase-3 activity in the astrocytoma cell line (SNB-19) after a 6-hour Zika virus infection with a luminescence readout. A decrease in the luminescence signal in this assay by small molecule treatment indicates an inhibitory effect of that small molecule on the Zika virus induced caspase-3 activity that may correlate with its effect on reduction of Zika virus caused cell death.
The medium for SNB-19 cells is composed of RPMI 1640 (ATCC, Cat.# 30-2001), 10% fetal bovine serum (FBS) (GE healthcare Life Sciences, Cat.# SH30071.03), and 1% Pen/Strep (Gibco, Cat.# 15140-122). A Caspase-Glo 3/7 assay kit (catalog number G8092; Promega, Madison, WI) was used to detect caspase-3 activity induced by Zika virus infection in human cells. The reagent mixture was reconstituted as described in the protocol from the manufacturer. Polystyrene tissue culture treated and PDL coated white plates were obtained from Greiner Bio-One (Monroe, NC). Cells were seeded in 384- or 1536-well assay plates and cultured at 37 C with 5% CO2 for 16 to 20 hours. The typical cell seeding density in the 1536-well plate assay is 250 cells/well in 3ul medium for SNB-19 cells in tissue culture treated plates. Compounds were added to cells and incubated for one hour before addition of ZIKV solution to cells (2 FFU/cell). After incubation at 37 C with 5% CO2 for 6 hours, the reagent mixture of Caspase-Glo 3/7 assay kit was added to each well, followed by incubation at room temperature for 30 minutes. The luminescence intensity of the assay plates was measured using a ViewLux plate reader (PerkinElmer). Data were normalized by using the cell-containing wells without ZIKV as a negative control (0% induction of caspase 3/7 activity) and wells containing ZIKV infected cells (Caspase-3 activity induced) as a positive control (100% induction of caspase 3 activity). The percentage inhibitions of the increased Caspase-3 activity by small molecule inhibitors were then calculated.
In the case of C=CCc1cccc(C=NNC(=O)CN2CCN(Cc3ccccc3)CC2)c1O, the Potency is reported as “inactive”. With O=C(Nc1ccc(OC(F)(F)F)cc1)c1sccc1NCc1ccnc2ccccc12 the Potency was 6.62 µM (active). In the case of CCC=CC[C@H]1C(=O)CC[C@@H]1CC(=O)OC, the Potency is reported as “inactive”. For N#CC(=C1Nc2ccccc2S1)c1ccnc(OCc2ccc(CN3CCOCC3)cc2)n1, the Potency was “inactive”. In the case of OCCn1cc(-c2ccc3c(c2)CCC3=NO)c(-c2ccncc2)n1, the Potency is reported as “inactive”. In the case of CC[C@H](CC#N)OC(=O)N[C@@H](C)c1cccc(NC(=O)Nc2ccc(-c3cnco3)c(OC)c2)c1, the Potency is reported as “inactive”. In the case of CO[C@H]1/C=C\O[C@@]2(C)Oc3c(C)c(O)c4c(O)c(c(C=NN5CCN(C6CCCC6)CC5)c(O)c4c3C2=O)NC(=O)C(C)=CC=C[C@H](C)[C@H](O)[C@@H](C)[C@@H](O)[C@@H](C)[C@H](OC(C)=O)[C@H]1C, the Potency is reported as “inactive”. For CN1[C@H]2CC[C@H]1CC(OC(=O)c1c[nH]c3ccccc13)C2 (stereo not given in full), the Potency was “inactive”. In the case of C[C@H]1O[C@@H](n2cc(F)c(=O)[nH]c2=O)[C@H](O)[C@H]1O, the Potency is reported as “inactive”. For C#C[C@]1(O)CC[C@H]2[C@H]3CCc4cc(OC)ccc4[C@H]3CC[C@@]21C, the Potency was “inactive”. With CC(=O)OCC(=O)[C@@]12OC(C)(C)O[C@H]1C[C@H]1[C@@H]3C[C@H](F)C4=CC(=O)C=C[C@]4(C)[C@@]3(F)[C@@H](O)C[C@@]12C the Potency was “inactive”. In the case of CO[C@H]1O[C@@H]2O[C@@]3(C)CC[C@@H]4[C@@H](C)CC[C@@H]([C@H]1C)[C@@]24OO3, the Potency is reported as “inactive”. With O=C(O)CCC=CCC[C@@H]1[C@H](N2CCCCC2)[C@@H](O)C[C@@H]1OCc1ccc(-c2ccccc2)cc1 the Potency was “inactive”. In the case of O=C(CO)N1CCC(c2[nH]nc(-c3ccc(Cl)cc3)c2-c2ccncn2)CC1, the Potency is reported as “inactive”. In the case of CN1CCN2c3ncccc3Cc3ccccc3C2C1 (stereo not given), the Potency is reported as “inactive”. For CC(=O)N1CCN(c2ccc(OCc3nn(C)c(C)c3-c3cccc4c(CCCOc5cc(C)c(Cl)c(C)c5)c(C(=O)O)n(Cc5cccnc5)c34)cc2)CC1, the Potency was “inactive”. With CC1(C)OC2CC3C4CC(F)C5=CC(=O)C=CC5(C)C4C(O)CC3(C)[C@]2(C(=O)CO)O1 (stereo not given in full) the Potency was “inactive”. In the case of CCCCC[C@H](O)C=C[C@H]1[C@H](O)CC(=O)[C@H]1CCCCCCC(=O)O, the Potency is reported as “inactive”. In the case of CC[C@]1(O)C[C@H]2CN(CCC3=c4ccccc4=N[C]3[C@@](C(=O)OC)(c3cc4c(cc3OC)N(C)[C@H]3[C@@](O)(C(N)=O)[C@H](O)[C@]5(CC)C=CCN6CC[C@]43[C@@H]65)C2)C1, the Potency is reported as “inactive”. In the case of NC(=O)c1noc([C@H](CCCC2CCCCC2)CC(=O)NO)n1, the Potency is reported as “inactive”. In the case of O=C1CN2Cc3c(ccc(Cl)c3Cl)N=C2N1, the Potency is reported as “inactive”. For COc1ccc(-c2cc3nccn3c(Nc3ncccc3C(N)=O)n2)cc1OC, the Potency was “inactive”. For Cc1nc(NC(=O)N2CCC[C@@H]2C(N)=O)sc1-c1csc(C(C)(C)C)n1, the Potency was “inactive”. For Fc1ccc(C(c2ccc(F)cc2)N2CCN(CC=Cc3ccccc3)CC2)cc1, the Potency was “inactive”. With CCC[C@H](Nc1nc(-c2ccc(NC(=O)NCC)c(OC)c2)ncc1C)c1cccnc1 the Potency was “inactive”. With CC1=C[C@@H]2[C@@H]([C@@H](O)C[C@@]3(C)[C@H]2C[C@@H](C)[C@]3(O)C(=O)CO)[C@@]2(C)Cc3cnn(-c4ccccc4)c3C=C12 the Potency was “inactive”. In the case of COc1ccc(-c2ccc3ncc4c(c3c2)n(-c2ccc(N3CCNCC3)c(C(F)(F)F)c2)c(=O)n4C)cn1, the Potency is reported as “inactive”. In the case of CN(C)N=Nc1nc[nH]c1C(N)=O, the Potency is reported as “inactive”. In the case of FC(F)(F)c1ccc(C=Cc2nc(COc3ccc(CCCCn4ccnn4)cc3)co2)cc1, the Potency is reported as “inactive”. With O=c1[nH]nc(OCCCc2ccc(Cl)cc2)c(NCc2cccnc2)c1Br the Potency was “inactive”. With CN(C)CCCNC(=O)c1ccc(-c2cc(O)c3ncccc3c2)cc1 the Potency was “inactive”. For C[C@H]1COC2=C1C(=O)C(=O)c1c2ccc2c1CCCC2(C)C, the Potency was “inactive”. In the case of c1ccc(CNc2nc(N3CCOc4ccccc43)nc3c2CCCC3)cc1, the Potency is reported as “inactive”. For CC(=O)NCCC(=O)N[C@@H](CCC(N)=O)C(=O)N[C@@H](CO)C(=O)N[C@@H](CCC(N)=O)C(=O)N[C@@H](CCC(N)=O)C(=O)N[C@H](C(=O)N[C@@H](Cc1ccccc1)C(=O)N[C@]1(C)CCCCCCC=CCCC[C@@](C)(C(=O)N[C@@H](CCC(N)=O)C(=O)N[C@@H](CC(N)=O)C(N)=O)NC(=O)[C@H](CC(C)C)NC(=O)[C@H](CC(C)C)NC(=O)[C@@H](CCCNC(=N)N)NC(=O)[C@H](Cc2c[nH]c3ccccc23)NC(=O)[C@H](CC(C)C)NC(=O)[C@H](CC(N)=O)NC1=O)[C@H](C)O, the Potency was “inactive”. For CCN1CCC(n2cc(CNc3cc(Cl)c4ncc(C#N)c(Nc5ccc(F)c(Cl)c5)c4c3)nn2)CC1, the Potency was “inactive”. For OC[C@H]1O[C@@H](Oc2ccc(O)cc2)[C@H](O)[C@@H](O)[C@H]1O, the Potency was “inactive”. With Cc1cccc(-c2[nH]c(C(C)(C)C)nc2-c2ccc3c(c2)OCO3)n1 the Potency was “inactive”. With COc1cc([C@H]2Oc3cc([C@H]4Oc5cc(O)cc(O)c5C(=O)[C@H]4O)ccc3O[C@H]2CO)ccc1O the Potency was “inactive”. For CC1(C)[C@H]2CC[C@]3(C)[C@@H](C(=O)C=C4[C@@H]5C[C@@](C)(C(=O)O)CC[C@]5(C)CC[C@]43C)[C@@]2(C)CC[C@@H]1O, the Potency was “inactive”. In the case of CN(C)CCN(Cc1ccc(Cl)cc1)c1ccccn1, the Potency is reported as “inactive”.
